D3 ag = qHTS of D3 Dopamine Receptor Agonist: qHTS; D3R DiscoveRx beta-arrestin cells, luminescence, 90 min; max activation, %; actives 0.58% (n = 410,000); AID 652048, 2013; in the data active = max activation above about 30%; also: 0% is about no effect
Target sequence (P35462 whole entry, looked up): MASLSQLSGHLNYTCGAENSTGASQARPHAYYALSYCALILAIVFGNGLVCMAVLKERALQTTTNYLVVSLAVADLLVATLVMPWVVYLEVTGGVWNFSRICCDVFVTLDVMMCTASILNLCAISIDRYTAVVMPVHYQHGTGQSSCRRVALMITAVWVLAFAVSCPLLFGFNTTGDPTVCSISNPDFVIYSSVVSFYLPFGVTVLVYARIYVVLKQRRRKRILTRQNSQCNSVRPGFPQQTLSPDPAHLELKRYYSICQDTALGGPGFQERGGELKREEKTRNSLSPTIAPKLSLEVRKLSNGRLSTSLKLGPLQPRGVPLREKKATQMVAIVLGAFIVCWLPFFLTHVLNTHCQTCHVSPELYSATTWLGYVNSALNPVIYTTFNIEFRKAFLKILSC
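Agonist-mode cell screen: cells plated at 1500/well and incubated overnight at 37 °C, then exposed to library compounds for 90 min at 37 °C. Detection reagent was added for 30–60 min at room temperature, and luminescence was read.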
DT40 TDP1 CPT = qHTS for Inhibitors of human tyrosyl-DNA phosphodiesterase 1 (TDP1): qHTS in cells in presence of CPT; actives 12% (n = 420,000); AID 686979, 2013; Potency, µM (series often up to 46.2 µM), without a hit: at the top dose activity change, negative = growth inhibition, hits mostly inhibitors; chicken DT40 Tdp1-/-;hTDP1 cells + 20 nM CPT, ATP luminescence, 48 h; also: potency is read from the fitted curve at half-maximal effect; % is scaled to controls: 0 for no effect and ±100 for the full control effect; nearly all actives have a fitted effect of over 55% in size
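Cell growth measured by CellTiter-Glo luminescence after a minimum 48 h, 37 C compound exposure with 20 nM CPT in Tdp1-knockout DT40 cells stably expressing hTDP1, seeded 400/well; qHTS titration format.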
ClpP mod = qHTS Assay for Activators of ClpP; purified B. subtilis ClpP, FRET peptide cleavage, 20 min; ATP-dependent Clp protease proteolytic subunit (Bacillus subtilis (strain 168)), P80244; actives 1.9% (n = 340,000); Potency, µM (series often up to 57.5 µM), inactives show at the highest dose activity change, negative = active; active = well fitted falling curve with a large enough effect; inconclusive = small, poorly fitted or top-dose-only effect; inactive = no such curve, though single readings can be large or run the other way; also: potency is read from the fitted curve at half-maximal effect; the source files actives as falling curves though it sought activators and does not explain the sign; nearly all actives have a fitted effect of over 65% in size
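Purified B. subtilis ClpP, 10 microg/mL final in Tris/HCl pH8 with KCl, BSA, glycerol and Tween-20, cleaved an Abz/nitrotyrosine-quenched decapeptide. Fluorescence (ex 320, em 430) was read at 0 and 20 min at room temperature. Delta was normalized to 5.8 microM ADEP and DMSO/no-enzyme controls.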
D3 antag = qHTS of D3 Dopamine Receptor Antagonist: qHTS; D(3) dopamine receptor (Homo sapiens), P35462; actives 2.5% (n = 360,000); D3R cells, DiscoveRx beta-arrestin luminescence, antagonist mode; hits give low values; max response, negative = inhibition, %; in the data active = max response below about -50%; inconclusive = no clear call, values can overlap the other calls; also: % is scaled to controls: 0 for no effect and ±100 for the full control effect
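Cells expressing the human receptor were seeded at 1500 cells/well, incubated overnight at 37 degrees C in 5% CO2, then exposed to library compounds with dopamine controls for 90 minutes at 37 degrees C before luminescent detection.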
DT40 TDP1 no CPT = qHTS for Inhibitors of human tyrosyl-DNA phosphodiesterase 1 (TDP1): qHTS in cells in absence of CPT; DT40 Tdp1-/- hTDP1 cells, no CPT, ATP luminescence, 48 h; Potency, µM (titrated, usually from 46.2 µM), for inactives: at the highest dose activity change, negative = growth inhibition, actives largely listed as inhibitors; actives 15% (n = 420,000); AID 686978, 2013; also: potency is read from the fitted curve at half-maximal effect; % is scaled to controls: 0 for no effect and ±100 for the full control effect; nearly all actives have a fitted effect of over 55% in size
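Chicken DT40 Tdp1-/- cells complemented with human TDP1, screened without camptothecin (DMSO vehicle only), 400 cells/well. Compounds pin-transferred, cells incubated at 37 °C for at least 48 hr. Growth read as ATP-dependent luminescence (CellTiter-Glo, 30 min at RT).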
IL1B secr inh = qHTS for Inhibitors of Inflammasome Signaling: IL-1-beta AlphaLISA Primary Screen | activity change, % at 57.5 µM | actives 4.7% (n = 360,000) | THP-1 LPS/ATP IL-1B secretion, AlphaLISA, 16 h; hits give low values; in the data active = activity change below about -50%; inconclusive = mostly about -30% to -49%; also: % is scaled to controls: 0 for no effect and ±100 for the full control effect
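Secreted IL-1B measured by AlphaLISA bead assay after 16 h compound exposure of THP-1 cells; compounds (final up to 57.5 uM) added 1 h before LPS (250 ng/mL) and ATP (1.25 mM) stimulation; lower signal means less secretion.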
Numbers without * were called inactive; ? = inconclusive; · = not tested or not shown; ! = not active in a repeat; [ ] = remark or other dose. Only some compounds are listed: those with a hit (about 21% of all), similar ones and a draw of the others. Unless noted, calls follow the shape of the dose curve; as a rule, active = well fitted inhibition curve with a large enough effect; inconclusive = small, poorly fitted or top-dose-only effect; inactive = flat fitted curve, though single readings scatter.

SMILES	D3 ag	DT40 TDP1 CPT	ClpP mod	D3 antag	DT40 TDP1 no CPT	IL1B secr inh
Clc1ccc(-c2csc(NNC3=NCCCCC3)n2)cc1	-1	?	-3%	-78*	16µM*	-77*
CN1CCN(CC(=O)Nc2cc(N(C)C)nc3ccccc23)CC1	2	1%	-1%	-17	-26%	-62*
CC(N)c1csc(NC(=O)Nc2cccc(C(F)(F)F)c2)n1 (centres undefined)	-19	?	1%	-54*	?	-102*
CN1CCN(CC(=O)Nc2c(C(=O)C3CC3)oc3ccccc23)CC1	-5	?	-14%	?	-10%	-18
O=C(c1ccco1)N1CCN(C2CN(Cc3ccc([N+](=O)[O-])cc3)S(=O)(=O)C2)CC1 (centres undefined)	0	-9%	1%	-5	-15%	3
O=[N+]([O-])c1cccc(-c2ccc(/C=N/NC(=S)NCc3ccco3)o2)c1	1	23µM*	·	-4	16µM*	-11
CCN1C(=O)CCCc2ccccc21	-5	1%	·	22	-6%	22
Cc1nc2ccn(Cc3cccs3)c(=O)c2cc1C(=O)NCc1ccccc1	4	-11%	4%	·	-18%	·
CCN1CCC(N(Cc2cccc(OC)c2)C(=O)Nc2cccc(C)c2C)CC1	-8	?	-1%	·	23µM*	·
CC(=O)c1c(C)oc2ccc(N(C(=O)c3ccncc3)S(=O)(=O)c3ccc(F)cc3C)cc12	-9	10µM*	-3%	·	7.3µM*	·
N#C/C(=C(/O)Cc1ccccc1)P(=O)(c1ccccc1)c1ccccc1	-5	-10%	·	22	-10%	8
Cc1ccc2oc(=O)n(CC(=O)c3ccc(F)cc3)c2c1	-2	5%	1%	-13	-17%	0
Cc1cc(N=Nc2c(O)c3ccccc3[nH]c2=O)ccc1N=Nc1ccc(C(=O)N(C)C)cc1	3	10µM*	-6%	5	7.3µM*	26
CCOc1ccc(NC(=O)CN(Cc2ccccc2)S(=O)(=O)c2ccc3nc(C)sc3c2)cc1	2	?	-5%	·	26µM*	·
CCN(CC)S(=O)(=O)c1ccc(N/N=C/c2ccc(O)cc2)nc1	2	?	·	2	-27%	1
CC(CN1CCN(C)CC1)OC(=O)c1cccc(Cl)c1 (centres undefined)	-23	1%	·	-7	7%	16
CCN(C(=O)c1ccc2c(c1)N(Cc1cccc(Cl)c1)C(=O)c1ccccc1S2=O)c1ccccc1 (centres undefined)	-20	?	-6%	·	16µM*	·
CC(=O)N1N=C(c2ccc3ccccc3c2)OC12CCCC2	9	21µM*	·	5	?	4
COC(=O)c1c(SCC(=O)Nc2ccccc2OC)[nH]c2ccccc2c1=O	-3	23µM*	-6%	·	?	·
O=C(NN1C(=O)c2ccc3c4c(ccc(c24)C1=O)CC3)c1ccc(Br)cc1	-1	?	13µM*	9	-23%	-3
COc1ccccc1C(=O)n1nc(-c2cccnc2)nc1NCc1ccccc1	4	-10%	-2%	3	?	13
Cc1cc(NC(=O)CSc2nc(N)c(NC(=O)c3ccccc3)c(=O)[nH]2)no1	-19	7%	·	-13	-8%	-29
CCC(C)NCCOCCOc1ccc(Cl)cc1Br (centres undefined)	-21	?	?	-83*	?	-80*
